In PubChem BioAssay AID493185 (National Center for Advancing Translational Sciences (NCATS), 2011):
A number with no mark means an inactive call. Active and inactive are the calls of the source. Calls follow the shape of the dose curve; as a rule, active = well fitted activation curve with a large enough effect; inconclusive = small, poorly fitted or top-dose-only effect; inactive = no such curve, though single readings can be large or run the other way.

Assay: Counterscreen for Identifying a Potential Treatment of Ataxia-Telangiectasia: Hit Validation; as to activation: 0% is about no effect
Conditions: cell-free AlphaLISA/AlphaScreen artifact counterscreen, PBS only, no cells; series mostly up to 76.9 µM; activation: at the top concentration
Outline: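 Cell-free AlphaLISA counterscreen: compounds (up to 76.7 uM final) in PBS with detection mix of anti-pKAP1 and anti-KAP1 antibodies on donor/acceptor beads plus lysis buffer, incubated 6 hr at 25C before AlphaScreen read.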
Potency is read from the fitted curve at half-maximal effect.

| Structure (SMILES) | activation | Potency |
| --- | --- | --- |
| COc1cccc(C(=O)NOCc2ccc(C)cc2)c1OC | 8.46% |  |
| CC1=C/C(=C\C=C(C#N)C#N)N(C)c2ccccc21 | 36.9% |  |
| COc1ccc(C(=O)CSc2nc3ncccc3[nH]2)cc1OC | -10.8% |  |
| Cc1nc(SCC(=O)Nc2cc(C(N)=O)cc(C(N)=O)c2)c2c(C)c(C)sc2n1 |  | 51.9 µM (active) |
| CN(CCc1ccccn1)C(=O)c1cc(COc2ccc(F)cc2F)on1 | 5.26% |  |
| CNC(=O)Cc1csc2ccc(C)cc12 | 3.28% |  |
| Nc1nc2ccccc2cc1-c1cccs1 | 17.2% |  |
| Cc1ccc2c(c1)C(=O)CC(O)(C(F)(F)F)O2 (stereo not given) | -6.56% |  |
| Cc1nn(CC(=O)N(C)Cc2ccc(F)cc2)c(C)c1[N+](=O)[O-] | 3.01% |  |
| CN(C)c1cc(Nc2ccc(O)cc2)c([N+](=O)[O-])c2nonc12 | 9.23% |  |
| COc1ccc(NCc2cc(=O)oc3cc(NC(C)=O)ccc23)cc1 | -11.5% |  |
| CCC(C)Nc1nc(N)c([N+](=O)[O-])c(NCCO)n1 (stereo not given) | -7.52% |  |
| COc1ccc(C2NC(=S)NC3=C2N2CCC3CC2)cc1 (stereo not given) | -22.3% |  |
| O=C(NC(=O)c1c(F)cccc1F)Nc1ccccc1SC(F)F | 9.02% |  |
| COc1ccc2c(c1)c(N=NC(N)=S)c(O)n2CC(=O)c1ccccc1 | -3.76% |  |
| O=c1c(-c2ccc(Cl)cc2)c[nH]n1-c1ccccc1 | -4.1% |  |
| CCOC(=O)c1[nH]c(COC(=O)c2ccccc2NC(=O)c2ccco2)c(C(=O)OCC)c1C | -6.56% |  |
| CCN(CC)c1ccc2cc(-c3nc4ccccc4[nH]3)c(=O)oc2c1 |  | 4.63 µM (active) |
| O=C(c1ccc(F)cc1)N1CCC(c2ccccc2)C1 (stereo not given) | 12.3% |  |
| CNC(=O)/C=C/c1cc(C(=O)c2ccc(Cl)cc2Cl)cn1C | -13.1% |  |

| Structure (SMILES) | activation | Potency |
| --- | --- | --- |
| COC(=O)Cc1ccc(NC(=S)NCCSc2ccc(Cl)cc2)cc1 | 3.08% |  |
| COc1ccc(NS(=O)(=O)c2ccc(N3CC(O)=C(c4ccccc4)C3=N)cc2)cc1 | -13.9% |  |
| O=C(Nc1ccccc1Oc1ccccc1)c1cccs1 | 4.1% |  |
| O=C(O)CCCN1C(=O)/C(=C/C=C/c2ccco2)SC1=S | -43.4% |  |
| CC(C)(C)NC(=O)c1cccc2c1-c1ccccc1C2=O | 0% |  |
| COc1ccc(N2CCN(C(=O)c3cc4cc(Cl)ccc4[nH]3)CC2)cc1 | 1.5% |  |
| NC(=O)C1CCN(Cc2nc3cc(C(F)(F)F)ccc3c(=O)[nH]2)CC1 | 0% |  |
| CC1(C)CC2(CCO1)OC(=O)CC2C(=O)Nc1c(Cl)cccc1Cl (stereo not given) | 7.38% |  |
| CCOC(=O)Cn1c(-c2ccccc2)cc(SC)c(C#N)c1=O | 11.5% |  |
| COc1cccc(OC)c1C(=O)NC(=O)Nc1c(C)cccc1C | -29.3% |  |
| O=c1c2cc(Br)ccc2nc(-c2ccccc2)n1O | -6.56% |  |
| CN(C)C(=O)c1nc2ccc(Cl)cn2c1CNCc1cccc(OC(F)(F)F)c1 | -11.3% |  |
| C=Cc1c(C)c2cc3[nH]c(cc4nc(cc5nc(cc1[nH]2)C(C)=C5CCC(=O)O)C(CCC(=O)O)=C4C)c(C)c3C=C |  | 29.2 µM (active) |
| CN(Cc1ccccc1)C(=O)c1cccc(N2C(=O)C3CC=CCC3C2=O)c1 (stereo not given) | 1.54% |  |
| CCc1ccc(C2c3[nH]c4ccccc4c3CCN2C(=O)c2cc[n+]([O-])cc2)cc1 (stereo not given) | 22.6% |  |
| CC(C)(C=O)C1=CC(=O)c2ccccc2C1=O | 0.752% |  |
| COc1ccccc1N1CCN(C(=O)c2cc(=O)c3c(C)cc(C)cc3o2)CC1 | -5.38% |  |
| COC(=O)c1cccc2c1-c1ccccc1/C2=N\NC(N)=O | -15.6% |  |
| COc1ccc2c(c1)cc(C(=O)N[C@H](C(=O)N1CCC(C(=O)O)CC1)C(C)C)n2C | -23.1% |  |
| C=C(C)n1c(=O)n(Cc2ccccc2C)c2ccccc21 | -0.82% |  |
